Screen size: about 52,000 compounds; about 4,300 (8.3%) were called active. Cut-off read from the data, not from the text of the source: active = survival mostly below about 52% (no sharp cut-off); inactive = mostly above about 56%. The sample as a whole holds a higher share of actives than the screen did.

The test system of this assay is DeltatarO mutant. Put plainly: growth inhibition of S. aureus wild type versus tarO mutant, primary screen, teichoic acid synthesis inhibitors, RN4220, OD600 (AID 463173). As to conditions: OD600, 18 h, stronger effect = lower value, screened at 18.75 µg/mL (by protocol).
Regarding `CCOC(=O)c1c(S(=O)(=O)NCC(=O)Nc2cccc(CC)c2)c(C)n(C)c1C`, the survival was 84% (inactive).
For the compound `CCN(C(=O)c1nn(-c2ccc(OC)c(Cl)c2)c(=O)c2c1c1ccccc1n2C)c1cccc(C(F)(F)F)c1`, the survival was 75% (inactive).
Take `Cc1ccccc1CNc1nc(N(C)C)nc2c1cnn2C`: the survival is 72% (inactive).
For the compound `COC(=O)c1sccc1S(=O)(=O)N(CC(=O)Nc1ccc(C)c(F)c1)c1ccc(C)c(C)c1`, the survival was 17% (active).
Regarding `Cc1cccc(Cn2c(=O)n(Cc3ccc4c(c3)OCO4)c(=O)c3oc4ccccc4c32)c1`, the survival was 77% (inactive).
`C#CCn1c(O)c(N=NC(=O)c2ccccc2-n2cccc2)c2ccccc21`: the survival is 60% (inactive).
Turning to `CCc1ccc(CNC(=O)C2COc3ccccc3C2)cc1` (stereo not given), the survival was 81% (inactive).
To `Cc1ccc(C)c(NS(=O)(=O)c2cc3c4c(c2)C(C)C(=O)N4CCC3)c1` (stereo not given) belongs 106% (inactive); to `CCc1ccc(S(=O)(=O)c2cn(C)c3cc(N4CCOCC4)c(F)cc3c2=O)cc1`, 90% (inactive).
On to `Cc1ccc2oc(=O)c3cnn(CC(=O)N4CCN(c5ccccc5)CC4)c3c2c1`, for which the survival is 123% (inactive).
As for `COc1cccc(NC(=O)Cn2c(=O)n(-c3cccc(OC)c3)c(=O)c3sc4ccccc4c32)c1`, the survival was 65% (inactive).
For `CCOC(=O)c1ccc2c(c1)sc1nc(-c3ccc(OCC)cc3)cn12`, the survival was 44% (active).
For the compound `CCC(Cc1ccccc1)NC(=O)c1csc2c1CCCCC2` (stereo not given), the survival was 125% (inactive).
Regarding `O=C(CN1C=NS(=O)(=O)c2ccccc21)Nc1ccc(F)cc1`, the survival is 87% (inactive).
With `CCOC(=O)C1CCCN(C(=O)c2ccc(-n3ccc4ccccc43)s2)C1` (stereo not given), the survival is -1% (active).
In the case of `Cc1ccc(C)c(N2CCN(CCCNC(=O)Nc3ccc(Cl)cc3)CC2)c1`, the survival was -5% (active).
In the case of `CCCNC(=O)N1CCN(S(=O)(=O)c2ccc3c(ccn3C)c2)CC1`, the survival was 83% (inactive).
To `CCCn1c(SCC(O)c2cccc(OC)c2)nc2ccccc21` (stereo not given) belongs 84% (inactive); to `CCN1C(=O)C(O)(c2c[nH]c3ccccc23)c2cc(Br)ccc21` (stereo not given), 55% (active).
Turning to `COc1ccc(N(C)C(=O)c2nn(-c3ccc(C)cc3)c(=O)n(C)c2=O)c(OC)c1`, the survival is 82% (inactive).
Next, `Cn1c(C(=O)NCCc2ccccc2)cc2cc(S(=O)(=O)N3CCCCC3)ccc21`: 94% (inactive).
On to `CCOc1ccc(C(=O)c2cn(Cc3cccc(OC)c3)c3cc4c(cc3c2=O)OCO4)cc1`, for which the survival is 72% (inactive).
Consider `COCC(=O)Oc1c(Sc2ccc(C)cc2)c(C)nn1C(C)(C)C`, for which the survival was 78% (inactive).
As to `O=S(=O)(Nc1ccc(-c2ccc(N3CCCC3)nn2)cc1)c1ccc(OC(F)(F)F)cc1`, the survival is -4% (active).
`CCc1cc(=O)oc2c(C)c3c(cc12)CN(CCc1ccccc1)CO3`: the survival was 71% (inactive).
Regarding `Cc1csc(-c2cc3ccccc3oc2=O)n1`, the survival is 85% (inactive).
For the compound `COc1ccc(CC(=O)Nc2ccc3nc(N4CCCCC4)cc(C)c3c2)cc1`, the survival was 51% (active).
In the case of `COc1ccc(NC(=O)c2ccc3c(=O)n4nc(Nc5cc(C)ccc5C)sc4nc3c2)cc1`, the survival was 116% (inactive).
In the case of `CC(C)CC(C(=O)NCc1ccc(F)cc1)N1Cc2ccccc2C1=O` (stereo not given), the survival is 88% (inactive).
To `Cc1ccc(N2CCN(c3nc4ccc(C(=O)c5ccccc5)cc4n4cnnc34)CC2)c(C)c1` belongs 82% (inactive).
Consider `COc1ccc(CCNC(=O)c2c(O)nc3c(C)cccn3c2=O)cc1OC`, for which the survival is 91% (inactive).
Take `CCOC(=O)c1csc2c1CCC/C2=N/OC(C)=O`: the survival was 86% (inactive).
On to `CC1=C(C)NC(=S)SC1`, for which the survival was 101% (inactive).
On to `CCN(CC)CCn1c(=N)n(CCOc2ccccc2Cl)c2ccccc21`, for which the survival was 59% (inactive).
Turning to `COc1ccccc1OCC(=O)N1CCC(c2nc3ccccc3o2)CC1`, the survival was 0% (active).
Next, `COc1ccccc1N1CCN(c2nc3c(S(=O)(=O)c4ccc(C)c(C)c4)nnn3c3ccc(Cl)cc23)CC1`: 81% (inactive); `CCOc1cc(-c2ccc(OC(=O)c3ccc(C)cc3)c(OC)c2)cc(=O)c2c(C)oc(C)c12`: 99% (inactive); `Cc1c(Cl)cccc1-c1ccc(/C=C(\C#N)c2nc3ccccc3[nH]2)o1`: 13% (active).
With `Cc1ccccc1N(C)S(=O)(=O)c1nnc(NC(=O)C(C)C)s1`, the survival was 69% (inactive).
Next, `Cc1ccc(S(=O)(=O)Nc2cccc(-c3cn4cccc(C)c4n3)c2)c(C)c1`: 75% (inactive); `CCCSCCCNC(=O)c1cc2n(n1)CCCN(Cc1ccc(C)cc1)C2=O`: 89% (inactive); `Cc1ccc(Nc2ncc(C(=O)Nc3ccc(F)cc3F)c3ccccc23)cc1Cl`: 37% (active).
As for `CC(C)=CC(=O)Nc1nnc(Cc2ccccc2)s1`, the survival was 55% (inactive).
To `Cc1cccc(C(=O)OCc2cc(=O)n3nc(C4CCCCC4)sc3n2)c1` belongs 78% (inactive); to `CC(=O)c1cc2c(cc1N/C(=N/S(=O)(=O)c1ccc(C)cc1)c1ccc(F)cc1)OCO2`, 83% (inactive).
Turning to `CCc1ccc(CNC(=O)c2ccc(NC(=O)N3CC(C)Sc4ccccc43)cc2)cc1` (stereo not given), the survival is 64% (inactive).
For `O=C(c1ccc(Cl)cc1)N1CCN(CCc2ccncc2)CC1`, the survival is 103% (inactive).
In the case of `COc1ccc(NC(=O)c2c(NC(=O)COc3ccccc3)sc3c2CCC(C(C)(C)C)C3)cc1` (stereo not given), the survival is 75% (inactive).
`CCN(c1ccccc1)S(=O)(=O)c1cc(C(=O)Nc2ccc(Br)cc2)ccc1F`: the survival is 6% (active).
On to `CCCCCn1c(NCc2ccccc2OC)nc2ccccc21`, for which the survival is -1% (active).
As to `CNc1oc(/C=C/c2cc(OC)c(OC)c(OC)c2)nc1C#N`, the survival is 69% (inactive).
With `Fc1ccccc1N1CCN(c2nnc(C(F)(F)F)c3nnn(Cc4ccccc4)c23)CC1`, the survival was 78% (inactive).
On to `Cc1ccc(-c2nnc(SCC(=O)c3ccc(Cl)cc3)n2-c2ccccc2)cc1`, for which the survival was 85% (inactive).
On to `CCOc1cccc(NC(=O)CSc2ncc(-c3ccccc3)[nH]2)c1`, for which the survival is 49% (inactive).
Consider `CCC(C(=O)Nc1ccc(C(=O)OC)cc1)n1nc(-c2ccc(C)cc2)c2c(c1=O)CCCC2` (stereo not given), for which the survival was 102% (inactive).
Next, `CCc1nn2c(=O)cc(COc3ccc(/C=C(\C#N)C(=O)Nc4ccc(F)cc4)cc3OC)nc2s1`: 106% (inactive); `O=C(Cn1cc(S(=O)(=O)Cc2cccc(Cl)c2)c2ccccc21)NCc1ccccc1Cl`: 91% (inactive); `Clc1cccc(CSc2nc(NCCc3ccccc3)c3ccccc3n2)c1`: 102% (inactive).
As to `CC(=O)c1ccc(NC(=O)C(C)n2nc(-c3ccccc3)ccc2=O)cc1` (stereo not given), the survival was 32% (active).
Consider `CCOc1ccc(NC(=O)CN(c2ccc(C)cc2)S(=O)(=O)c2cccs2)cc1`, for which the survival was 83% (inactive).

Source of the values: PubChem BioAssay AID463173 (ICCB-Longwood Screening Facility, Harvard Medical School, 2010).
